# esBAF inh: Bmi1 luciferase reporter increase in mESCs, primary screen, esBAF inhibitor project, mouse ES cells, Bmi1 luciferase knock-in, single point; reporter increase, % at 12.5 µM; 2% of 350,000 active; AID 602393, 2012; 24 h; 100% = twice the neutral-well signal; in the data active = activation above about 40%; inconclusive = no clear call, values can overlap the other calls;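 also: 0% = median of the plate's neutral control wells and 100% = double that signal; a rise in the Bmi1 reporter signal indicates esBAF inhibition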
# Statin myotox sup: suppressors of statin myotoxicity in C2C12 myotubes, primary screen, cell-based, single point, plate reader; C2C12 myotubes + simvastatin, ATP luminescence, 48 h; scaled: DMSO 0, geranylgeraniol control 100; rescue of ATP level, % at 7.49 µM; 0.78% of 330,000 active;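 active = mean ATP rescue above about 67%, or every replicate alone reaching that limit, limit read from the data, passing the limit was not always enough; inconclusive = no clear call, values can overlap the other calls; inactive = mean under the limit and some replicate under it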;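 also: myotubes were challenged with 10 µM simvastatin during compound exposure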
# TRPM1 prom inh: inhibitors of MITF-dependent TRPM1 promoter reporter, primary screen, cell-based, SK-MEL-5, single point, luciferase | SK-MEL-5 TRPM1 promoter luciferase, 24 h | inhibition, % at 12.5 µM | 0.83% of 330,000 active;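 active = mean inhibition across replicates of 60% or more, whatever share of single replicates reaches that level; inconclusive = some that reach 60%, reason not given; inactive = mean inhibition across replicates below 60%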
# Wnt bcat act: Wnt/beta-catenin pathway activators, primary screen, cell-based, plate reader, single point; 1.2% of 300,000 active; activation, % at 9.35 µM; AID 743398, 2014; Wnt/beta-catenin reporter cell assay, activator; in the data active = activation above about 30%, passing the limit was not always enough; inconclusive = no clear call, values can overlap the other calls;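 also: 0% = neutral control wells and 100% = positive control wells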
# EBV LMP1 NFkB: EBV LMP1-driven NF-kappaB luciferase reporter inhibitors, primary screen, cell-based, luminescence, single point; AID 504558, 2011; inhibition, % at 12.5 µM; 0.69% of 350,000 active; LMP1-induced NF-kappaB luciferase reporter cells; in the data active = inhibition above about 41%; inconclusive = no clear call, values can overlap the other calls;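 also: 0% = neutral control wells and 100% = reference inhibitor control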
# MITF TRPM1 HTS: activators of MITF-driven TRPM1 promoter reporter, primary screen, cell-based, SK-MEL-5, luciferase, single point | activation, % at 12.5 µM | SK-MEL-5 TRPM1-promoter luciferase, 24 h; % of positive control, neutral wells = 0 | 0.75% of 300,000 active;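 active = mean activation of at least 80% with every replicate also reaching 80%; inconclusive = mean reaches 80% but some replicate falls short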;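 also: 0% = neutral control wells and 100% = parthenolide positive control wells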
# * hit, by the source's call; ? = inconclusive; nt = no result shown. An excerpt weighted towards active compounds, which were near 4% of everything screened.
SMILES,esBAF inh,Statin myotox sup,TRPM1 prom inh,Wnt bcat act,EBV LMP1 NFkB,MITF TRPM1 HTS
CC(C)(C)C(=O)NC(=S)NNC(=O)c1sc2ccccc2c1Cl,nt,nt,79.6*,nt,57.5*,-79.5
CC(C)Cn1cnc2c(SCc3ccccc3)nc(N)nc21,75.7*,-1.2,-33.5,6.2,-15.5,31.7
CCCCCCOC(=O)C[N+](C)(C)CCOC1CC2CCC1(C)C2(C)C (stereo unspecified),4.8,3.2,0.3,nt,8.0,nt
C[C@@H]1CN([C@@H](C)CO)C(=O)c2cc(NC(=O)NC3CCCCC3)ccc2O[C@@H](C)CCCCO[C@H]1CN(C)C(=O)c1ccncc1,-1.0,nt,nt,nt,nt,nt
CCOc1c2ccoc2nc2c(OC)c(OC)ccc12,21.5,1.7,nt,-0.4,-12.6,nt
CCCCC(=O)Nc1ccc(NC(=O)c2ccccc2OC)cn1,0.3,-10.4,-26.3,-1.3,3.5,31.4
COC(=O)c1oc2ccccc2c1NC(=O)c1ccccc1O,-5.0,-5.0,17.2,0.1,-1.9,-18.1
COc1ccc(C(=O)/C=C/c2ccccc2F)c(OC(=O)c2ccc([N+](=O)[O-])cc2)c1,24.1,10.9,-6.3,35.2*,5.6,9.5
COc1ccc(-c2cn3cccnc3n2)cc1NC(=O)C(C)C,-1.8,3.2,-10.9,0.8,5.2,6.8
COc1ccc(CC(=O)NC(C)c2nnc(SCC(=O)Nc3ccccc3F)n2C)cc1 (stereo unspecified),nt,nt,12.2,0.7,-7.5,-12.5
Nc1c(-c2ccc(Cl)cc2)cnn1-c1cccc(C(F)(F)F)c1,68.3*,nt,-76.6,13.4,-36.4,79.7
Cc1ccc(C23CC4CC(CC(NC(=O)NCCN(C)C)(C4)C2)C3)cc1,-10.8,-1.4,19.6,-5.9,0.3,nt
COc1ccc(C(=O)Nc2ccccc2NC(=O)c2ccc(OC)cc2)cc1,0.9,13.1,-12.0,2.5,-4.8,15.6
COc1ccc(C(=O)/C=C/c2ccc(C)cc2)c(OC(=O)c2ccc([N+](=O)[O-])cc2)c1,nt,nt,-30.5,13.2,-14.1,28.1
O=C1CSC(c2ccc(F)cc2)N1c1nc2ccccc2s1 (stereo unspecified),nt,nt,1.6,-1.2,61.9*,1.2
CCc1ccc(C(=O)CSc2nnc(C3CC3)n2C2CC2)cc1,40.9*,-7.2,-33.9,-5.1,-13.0,39.0
Cc1cc(C)n2nc(-c3ccc(Cl)cc3)cc2n1,19.9,9.7,-19.5,34.1*,-53.6,23.5
NS(=O)(=O)c1ccc(CNC(=O)c2ccc3ccccc3n2)cc1,-0.8,11.1,-4.2,0.5,4.5,3.8
C[C@H]1CCCCO[C@@H](CN(C)C(=O)Nc2ccccc2)[C@@H](C)CN([C@@H](C)CO)C(=O)c2cc(NC(=O)Nc3ccc4c(c3)OCO4)ccc2O1,44.1*,3.2,nt,nt,nt,nt
COc1ccc(NC(=O)c2noc3c2CCCCC3)cc1,25.7,11.5,-55.4,-0.9,-27.3,55.5
CCCCCn1c(=O)[nH]c2cc(C(=O)N3CCN(C(=O)OCC)CC3)ccc2c1=O,-11.8,-4.2,4.6,-4.5,1.5,-7.7
O=C(Nc1cccc(S(=O)(=O)C(F)F)c1)c1ccc(S(=O)(=O)N2CCOCC2)cc1,-2.2,95.4*,7.0,-3.2,2.2,nt
CCCCNC(=O)c1ccc(NS(=O)(=O)c2ccccc2)cc1,nt,nt,5.3,nt,11.1,-4.4
CC(C)OC(=O)Cn1nnc2c(cnn2-c2ccccc2)c1=O,46.9*,-5.0,-43.0,nt,-12.5,41.3
CCOc1ccc(NS(=O)(=O)c2ccc3[nH]cc(C(=O)NCCOC)c(=O)c3c2)cc1,2.6,nt,3.3,-4.1,-9.7,-4.7
SMILES,esBAF inh,Statin myotox sup,TRPM1 prom inh,Wnt bcat act,EBV LMP1 NFkB,MITF TRPM1 HTS
O=C(O)CC(=O)Nc1cc(Cl)ccc1O,-8.1,-1.9,-4.3,nt,-7.6,6.5
COC(=O)c1cccc(NC(=O)CSc2nnc(COc3cccc(C)c3)n2C)c1,4.2,-13.4,-4.5,nt,2.9,4.6
Cc1ccc(OCC(=O)O/N=C(\N)c2ccncc2)cc1C,53.5*,1.1,-71.2,7.5,-13.3,79.5
CCCOc1ccc(C(=O)C(CN2CCOCC2)c2ccccc2)cc1 (stereo unspecified),-1.0,78.5*,36.5,nt,-55.4,-34.8
COC(=O)[C@@H]1C[C@@H](C(=O)O)[C@H](C)C1(C)C,-1.8,-9.1,2.2,4.8,3.1,-2.1
COc1ccc(O)c(C(=O)CC(=O)c2cccnc2)c1,19.6,-5.9,-60.3,34.1*,-14.7,62.3
CN(C)/C=N/C(=S)Nc1ccc(F)cc1,17.7,nt,-16.1,2.2,-0.7,18.6
C[C@@H]1CN([C@@H](C)CO)C(=O)c2cccc(NC(=O)NC3CCCCC3)c2O[C@H]1CN(C)S(=O)(=O)c1cccs1,9.2,-2.0,nt,nt,nt,nt
CCOC(=O)N1CCN(C(=O)c2ccc(Cn3c(=S)[nH]c4cc5c(cc4c3=O)OCO5)cc2)CC1,18.2,-0.2,62.7*,6.9,-2.4,-61.2
O=C(CSc1ncn(-c2ccccc2)n1)c1cccs1,64.2*,-7.8,-91.7,?,-22.4,90.4*
Cc1cc(N)c2cc(NC(=O)/C=C/c3ccccc3Cl)ccc2n1,-82.2,-97.2,99.9*,nt,3.3,-99.1
COc1ccc(OC)c(/C=C/C(=O)Nc2ccc3c(c2)CCC3)c1,nt,nt,-2.9,-1.4,-5.0,-1.0
COc1ccc(CN(C)C[C@H]2Oc3ccc(NC(=O)Nc4cccc5ccccc45)cc3C(=O)N([C@@H](C)CO)C[C@@H]2C)cc1,2.0,-9.5,nt,nt,nt,nt
C=CCNC(=O)c1ccc2nc(Cc3ccc(OC)cc3)oc2c1,89.1*,-5.5,-78.3,15.6,-33.2,nt
COc1cc2[nH]c(C(=O)Nc3ccc4c(c3)OCCO4)cc2c(OC)c1OC,5.0,-3.0,23.3,3.9,19.1,-21.6
CC1CCN(C(c2ccccc2)c2nnnn2C(C)(C)C)CC1 (stereo unspecified),-8.3,105.7*,0.7,-2.1,-0.3,nt
CC(C)OC(=O)CSc1nc2cc3c(cc2cc1C#N)OCO3,59.3*,3.1,-83.8,nt,-4.5,nt
CCNC(=O)C[C@H]1CC[C@@H]2[C@H](COC[C@H](O)CN2C(=O)Nc2ccc3c(c2)OCO3)O1,45.0*,-7.0,nt,nt,nt,nt
COc1ccc(C2(CNC(=O)c3cccc([N+](=O)[O-])c3)CCCCC2)cc1OC,nt,nt,-11.8,-2.0,-2.5,11.1
CC(C)c1ccc(C(C(C(=O)c2ccccc2)N2CCOCC2)N2CCOCC2)cc1 (stereo unspecified),46.5*,4.5,-21.5,9.0,-6.1,28.0
Cc1cc(C)nc(N(C#N)Cc2ccccc2Cl)n1,-4.3,68.8*,0.0,-2.7,2.0,-2.1
CCCCCCC(=O)N(O)C1CC(=O)N(c2ccc(Cl)cc2)C1=O (stereo unspecified),nt,nt,10.7,51.8*,30.5,nt
FC(F)(F)c1nnc2c(Sc3ccc(Cl)cc3)nc3ccccc3n12,nt,nt,78.5*,-3.3,-49.7,nt

# Screens as filed in PubChem.
